pAkt inh: HTS Assay for Inhibitors of Akt Phophorylation: Primary Screen; activity change, % for hits at 50 µM; hit rate 0.32% among 360,000; Neuro2A IGF-stimulated pAkt S473 HTRF, 20 min; active compounds read low; in the data active means activity change below about -80%; inconclusive means mostly about -51% to -80%; further: on the % scale 0 is the no-effect control and ±100 the full control effect
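Neuro2A cells (4,500/well, DMEM with 0.5% FBS) were treated with compound at a single 50 µM final concentration, stimulated with 6 nM IGF for 20 min at 37 °C, and lysed. Phospho-Akt Ser473 was read by HTRF as 665/615 ratio ×10^4.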
A-T KAP1 phos: qHTS Assay for Identifying a Potential Treatment of Ataxia-Telangiectasia; F2112 A-T fibroblasts, KAP-1 phosphorylation AlphaLISA; neocarzinostatin DNA damage 30 min before lysis; Potency, µM (top dose mostly 57.5 µM), inactives show top-dose activation, actives largely listed as activators; hit rate 0.19% among 320,000; further: potency means the concentration at half of the fitted maximal effect; % of control where 0% means no effect; nearly all actives have a fitted effect of over 45% in size
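ATM-like activity read as KAP-1 phosphorylation via AlphaLISA donor/acceptor antibody pairs after lysis and 6 hr at 25C. Cells were ATM-null patient fibroblasts (F2112, hTERT), dosed 60 min, then exposed to the DSB inducer NCS for 30 min.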
TrxR1 substrate: qHTS Assay for Substrates of Mammalian Selenoprotein Thioredoxin Reductase 1 (TrxR1): qHTS | Potency, µM (top dose mostly 114 µM), inactives show at the top dose activity change, negative = substrate turnover | Thioredoxin reductase 1, cytoplasmic (Rattus norvegicus), O89049 | hit rate 0.01% among 390,000 | purified TrxR1 substrate turnover, NADPH consumption readout; further: potency means the concentration at half of the fitted maximal effect; on the % scale 0 is the no-effect control and ±100 the full control effect; nearly all actives have a fitted effect of over 50% in size
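Rat TrxR1, dispensed at 90 nM, was prereduced with 400 uM NADPH (final) for 5 min at ~22 deg C, then incubated with compound 15 min before 400 uM selenite. A first-read NADPH fluorescence drop versus no-compound background flagged substrates.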
Pin1 inhibitor: qHTS Assay to Find Inhibitors of Pin1. Potency, µM (doses to about 115 µM), inactives show at the top dose activity, negative = inhibition, hits mostly inhibitors. AID 504891, 2011. hit rate 0.009% among 390,000. Pin1 FP peptide displacement, HiFluor488, 10 min; active means well fitted inhibition curve with a large enough effect in the polarisation, with a control signal flat, not every such curve was filed as active; inconclusive means small, poorly fitted or top-dose-only effect, or effect the other way, or a change in a side signal; inactive means no such curve, though single readings can be large or run the other way; the % refers to the polarisation; further: potency means the concentration at half of the fitted maximal effect; on the % scale 0 is the no-effect control and ±100 the full control effect
Target sequence (Q13526 whole entry, looked up): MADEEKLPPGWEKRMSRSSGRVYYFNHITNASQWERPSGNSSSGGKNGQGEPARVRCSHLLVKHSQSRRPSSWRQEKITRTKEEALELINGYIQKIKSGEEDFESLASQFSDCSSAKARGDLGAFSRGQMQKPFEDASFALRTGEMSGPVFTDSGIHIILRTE
TrxR1 inh: qHTS Assay for Inhibitors of Mammalian Selenoprotein Thioredoxin Reductase 1 (TrxR1): qHTS; Thioredoxin reductase 1, cytoplasmic (Rattus norvegicus), O89049; recombinant rTrxR1, NADPH fluorescence consumption, selenite substrate; Potency, µM (series often up to 114 µM), inactives show top-dose activity change, negative = inhibition, actives largely listed as inhibitors; hit rate 1% among 390,000; further: potency means the concentration at half of the fitted maximal effect; on the % scale 0 is the no-effect control and ±100 the full control effect; nearly all actives have a fitted effect of over 65% in size
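Rat TrxR1 (90 nM in the dispensed reagent) was pre-reduced with 400 uM NADPH for 5 min at room temperature, then incubated with compound for 15 min. After 400 uM selenite was added, NADPH fluorescence (Ex 340/Em 450 nm) was followed for 8 min.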
N370S GC: qHTS Assay for Inhibitors and Activators of N370S glucocerebrosidase as a Potential Chaperone Treatment of Gaucher Disease | Lysosomal acid glucosylceramidase (Homo sapiens), P04062 | N370S GC spleen homogenate, 4MU-glucoside fluorescence | Potency, µM (series often up to 59.4 µM), inactives show top-dose activity change, negative = inhibition, actives largely listed as inhibitors | hit rate 0.092% among 330,000 | AID 2101, 2009;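 further: potency means the concentration at half of the fitted maximal effect; 0% = full enzyme activity and -100% = no enzyme basal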
Active calls of the source: *; i = inactive; ? = inconclusive; / = not tested or not shown; [ ] = another dose, or the depositor's remark. Hits are enriched below; roughly 1.4% of the tested compounds scored in any of these assays. Unless noted, the call rests on the fitted dose curve; in most records, active means well fitted curve in the direction sought with a large enough effect; inconclusive means small, poorly fitted or top-dose-only effect, or another doubt; inactive means no such curve, though single readings can be large; an effect the other way counts as inactive or inconclusive.

SMILES | pAkt inh | A-T KAP1 phos | TrxR1 substrate | Pin1 inhibitor | TrxR1 inh | N370S GC
CCn1c(CSc2nc3ccccc3s2)nnc1SCC(=O)NCC(=O)OC | i | -1% | -2% | -2% | -3% | 6%
COc1cc([N+](=O)[O-])ccc1-c1ccc(/C=C2\C(=O)ON=C2c2ccccc2)o1 | i | / | -8% | 3% | 7.9µM* | /
Ic1ccc(Nc2nc(NCCN3CCOCC3)nc(N3CCOCC3)n2)cc1 | / | / | -4% | / | 15% | /
Cc1ccnc2nc(C(=O)Nc3ccc(N4CCOCC4)cc3)nn12 | -103%* | 1% | 6%[57.1 µM] | -6% | 3%[57.1 µM] | 6%
CC1CCc2c(nc3nc[nH]n3c2=O)C1 (stereo not given) | -102%* | / | -13% | -9% | -3%[57.1 µM] | -4%
CC(=O)Nc1sc2c(c1-c1nc3ccccc3s1)CNCC2 | / | / | / | -2% | / | /
COc1cc2oc(-c3ccc(O)cc3)cc(=O)c2c(O)c1OC | i | 8% | 4%[57.1 µM] | 5% | 11%[57.1 µM] | 10µM*
O=C(c1ccc(-c2ccc([N+](=O)[O-])cc2)o1)N1CCCC(C(F)(F)F)C1 (stereo not given) | i | 7% | -12% | 7% | ? | -3%
Cc1ccc(C(=O)CCS(=O)(=O)c2ccc(Br)cc2)cc1 | i | -9% | 14% | -3% | 0.5µM* | -3%
CCOC(=O)C1=C(c2ccc(OC)cc2)OC(N)=C(C#N)C1c1cccnc1 (stereo not given) | i | -5% | -7% | 0% | 79µM* | -25%
COC(=O)C1=C(C)N(Cc2ccco2)C(=O)C1 | i | -4% | 0% | ? | ? | 2%
CN(Cc1ccco1)C(=O)CCc1nc2sc3c(c2c(=O)[nH]1)CCCC3 | i | -5% | -3% | ? | 18µM* | 15%
Cc1ccc(/C=N/N(C)S(=O)(=O)c2ccc(C)cc2)cc1 | i | 28µM* | -7% | ? | -5% | 14%
O=C(C1CCCCC1)N(Cc1cccnc1)c1nc2c(F)cccc2s1 | / | / | -6%[57.1 µM] | 7% | 6%[57.1 µM] | /
COc1ccc(OCC(=O)Nc2nnc3n2CCS3)cc1 | / | / | 1%[57.1 µM] | -2% | 18%[57.1 µM] | /
CCOc1ccc(C(c2c(NC(=O)c3ccccc3)sc(C)c2C)N2CCN(C)CC2)cc1 (stereo not given) | i | 1% | -3% | 7% | -2% | 16µM*
CC(C(O)c1cc(=O)c(OCc2ccccc2)co1)[N+](=O)[O-] (stereo not given) | i | / | 1% | -3% | -3% | /
O=C(CSc1ccc(-c2nc3ccccc3[nH]2)cn1)N1CCN(C(=O)c2ccco2)CC1 | i | -4% | 37% | ? | 1.4µM* | 5%
CC(C)(C)OC(=O)N[C@@H](Cc1ccccc1)c1nnc(SCC(N)=O)o1 | i | 0% | -2% | 2% | 21% | 1%
COCCN(C(=S)Nc1ccccc1C)C(C)c1ccco1 (stereo not given) | i | 32µM* | 7%[57.1 µM] | 1% | 24%[57.1 µM] | 5%
O=C(C1=C[C@@H](c2ccc(C(F)(F)F)cc2)C[C@@H](OCc2ccc(CO)cc2)O1)N1CCN(Cc2ccccc2)CC1 | i | 10% | 2% | 22% | ? | 13µM*
Cc1ccc([C@H]2C(C#N)=C(N)Oc3cc(C)oc(=O)c32)o1 | i | 4% | 9%[57.1 µM] | 0% | -37% | -1%
O=C(c1nnsc1S(=O)c1ccc(Cl)cc1)N1CCOCC1 (stereo not given) | i | -5% | 10%[57.1 µM] | 1% | 3.5µM* | 9%
CCOC(=O)CC1=C(C(=O)OCC)C(c2ccncc2)C(C#N)=C(N)O1 (stereo not given) | -116%* | -1% | 13%[57.1 µM] | -13% | -3%[57.1 µM] | 11%
COc1ccc(/C=C2\SC(=S)N(C(C)C(=O)NC3C=CS(=O)(=O)C3)C2=O)cc1 (stereo not given) | i | -13% | -3% | -2% | -5% | ?
Cc1ccc(CN(C)C(=O)CCc2nc3sc4c(c3c(=O)[nH]2)CCCC4)o1 | i | 13% | -3% | 34% | 50µM* | -9%
Cc1[nH]nc2c1C(Cc1ccccc1)C(C#N)=C(N)O2 (stereo not given) | i | / | 16% | 19% | 25µM* | 22%
CCC1(C)CC(=O)N(c2ccc(C(=O)O)c(O)c2)C1=O (stereo not given) | -114%* | 6% | 39%[57.1 µM] | 0% | 13%[57.1 µM] | -5%
O=C(COc1ccccc1C(=O)Nc1ccccc1)NC1CCCCC1 | / | / | 5% | / | 7% | /

Source: PubChem BioAssay (National Center for Advancing Translational Sciences (NCATS))
